A selection: hits, their analogues and other compounds. The true share with any hit is near 4.2%.
Sfp inh – blocks B. subtilis Sfp PPTase activity. Biochemical Sfp PPTase activity, qHTS. AID 1490. 310,000 tested, 3.5% active. Potency, µM, actives largely listed as inhibitors;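 also: the enzyme is Sfp with the accession as filed and its product quenches rhodamine fluorescence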
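Sfp 15 nM + cpd, 15 min RT; start w/ rhodamine-CoA 5 uM, BHQ-2-YbbR 12.5 uM (final); 50 mM Hepes pH 7.6, 10 mM MgCl2, 0.01% NP-40, 0.01% BSA; read 525/598 nm at 0 and 30 min.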
PLK1 PBD block – PLK1 (human) polo-box domain binding inhibition | Plk1 PBD binding of FITC phosphopeptide, fluorescence polarization | 360,000 tested, 2.8% active | P53350 | Potency, µM, hits mostly inhibitors; also: series mostly up to about 57 µM; nearly all actives have a fitted effect of over 65% in size
Target sequence (P53350 whole entry, looked up, the tested form may be a part): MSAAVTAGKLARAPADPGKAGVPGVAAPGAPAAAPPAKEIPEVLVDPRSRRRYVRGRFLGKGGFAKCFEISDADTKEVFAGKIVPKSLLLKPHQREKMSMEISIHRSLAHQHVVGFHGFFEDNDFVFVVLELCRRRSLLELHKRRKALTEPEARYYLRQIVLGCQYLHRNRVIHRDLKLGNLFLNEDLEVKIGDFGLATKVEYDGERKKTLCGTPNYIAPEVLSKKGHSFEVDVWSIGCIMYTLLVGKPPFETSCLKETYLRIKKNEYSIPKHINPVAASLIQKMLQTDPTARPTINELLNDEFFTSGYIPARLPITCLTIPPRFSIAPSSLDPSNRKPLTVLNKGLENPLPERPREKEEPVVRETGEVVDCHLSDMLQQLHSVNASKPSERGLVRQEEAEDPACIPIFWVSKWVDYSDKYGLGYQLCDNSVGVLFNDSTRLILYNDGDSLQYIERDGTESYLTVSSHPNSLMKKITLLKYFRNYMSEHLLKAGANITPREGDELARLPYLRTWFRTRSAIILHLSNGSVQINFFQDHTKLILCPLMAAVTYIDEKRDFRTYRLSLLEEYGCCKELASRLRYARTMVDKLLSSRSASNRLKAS
ALOX12 inh – ALOX12 (human) lipoxygenase inhibition; P18054; purified 12hLO, xylenol orange hydroperoxide absorbance; Potency, µM (titrated, usually from 108 µM), most hits filed as inhibitors; 580,000 tested, 1.1% active; AID 1671190
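Hydroperoxide product was detected by ferrous iron/xylenol orange as the 573 to 405 nm absorbance ratio. Arachidonic acid at 40 uM (final) was turned over for 30 min at room temperature by 150 nM human 12hLO, pH 7.0 Hepes buffer, after 15 min compound preincubation.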
VDR inh – blocks the human vitamin D receptor; VDR-SRC2-3 peptide fluorescence polarization, 2 h; 400,000 tested, 0.93% active; P11473; Potency, µM, actives largely listed as inhibitors
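Two reagent solutions held at 4 deg C in the dark were dispensed, compounds pinned at 23 nl, and the mixture incubated 2 h at room temperature. Read-out: fluorescence polarization of VDR–SRC2-3 peptide binding.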
Numbers stand for hits; n = inactive; u = inconclusive; x = no result given; ! = not active in a repeat. Calls follow the shape of the dose curve; as a rule, active = well fitted curve in the direction sought with a large enough effect; inconclusive = small, poorly fitted or top-dose-only effect, or another doubt; inactive = no such curve, though single readings can be large; an effect the other way counts as inactive or inconclusive.

SMILES	Sfp inh	PLK1 PBD block	ALOX12 inh	VDR inh
COc1ccc2[nH]c3c(=O)n(Cc4ccc(C(=O)N5CCC(C(N)=O)CC5)cc4)c(=S)[nH]c3c2c1	22.4µM	21.2µM	u	u
CCNC(=S)N1CCN(Cc2ccc3c(c2)OCO3)CC1	n	n	n	n
O=C(CN1C(=O)c2ccccc2S1(=O)=O)Nc1ccc(S(=O)(=O)N2CCCC2)cc1	n	n	n	n
CCN(CC(=O)Nc1c(F)cccc1F)C(=O)CCC(=O)c1ccc(F)cc1	x	n	n	n
COc1cccc2cc(-c3cc(=O)oc4cc(C)c(OCC(C)=O)cc34)oc12	n	17µM	n	n
COc1ccccc1NC(=O)/C=C\c1ccco1	56µM	u	u	u
COCC(=O)n1nc(NCc2ccc(OC)cc2)nc1NCc1ccc(OC)cc1	n	11.9µM	u	n
O=C(Cn1c(C(F)(F)F)nc2ccccc21)Oc1cccc(C(F)(F)F)c1	79.4µM	n	n	n
CC1=CC2=NC(=O)/C(=C\c3ccc(-c4cccc(Cl)c4)o3)C(=N)N2O1	n	n	n	n
FC(F)Oc1ccc(NC(=S)Nc2ccc3cn[nH]c3c2)cc1	n	n	n	n
COc1cc(CNc2ccc(N3CCCC3)cc2)ccc1OCc1ccccc1	u	n	u	35.5µM
COc1ccc(-c2csc(NC(=O)CSc3nc(C)nc4sc(C(=O)O)c(C)c34)n2)cc1	n	18.9µM	u	n
COc1ccccc1-c1noc2c1C(=O)N(Cc1cn(-c3ccccc3OC)nn1)CC2	x	n	n	x
O=C(COC(=O)CCC1CCCCC1)Nc1ccc2c(c1)OCO2	x	x	n	x
COc1ccc(CNC(=O)Cn2nc(C(=O)O)c3ccccc3c2=O)cc1	x	x	n	x
Cc1ccc(C)c(CNS(=O)(=O)c2c(C)[nH]c(C)c2C(=O)N2CCCC2)c1	n	n	n	n
COc1cccc(CN(C)C2CCc3ccccc32)c1 (centres undefined)	x	x	n	x
CC(C(=O)Nc1cc([N+](=O)[O-])ccc1Cl)N1CCN(c2ccc(O)cc2)CC1 (centres undefined)	56.2µM	n	u	n
CC(=O)Cc1nnn(-c2cc(C)on2)n1	n	x	x	x
O=C(O)c1ccc(NNC(=S)Nc2cc(C(F)(F)F)ccc2Cl)cc1	89µM	21µM	u	22µM
CNc1ccc2c3c(cccc13)C(=O)N(C)C2=O	n	3µM	n	n
FC(F)(F)c1cccc(N/N=C/c2ccc(Br)cc2)c1	x	x	0.79µM	x
CCOc1cc(/C=C2/SC(=S)N(CC(=O)O)C2=O)ccc1OC(=O)c1cccs1	4.5µM	u	u	u
O=C(NCc1ccccc1)c1ccc(-c2ccccc2C(F)(F)F)o1	n	n	u	112µM!
CCOC(=O)C1=C(C)NC(SC(C)=O)=NC1c1ccc(OC(C)=O)c(OC)c1 (centres undefined)	n	n	n	n
SMILES	Sfp inh	PLK1 PBD block	ALOX12 inh	VDR inh
O=C(Oc1ccc(-c2nnco2)cc1)N1CCCCC1	n	n	n	n
COc1cccc(NC(=O)N2CCN(C(=O)C(Cc3ccc(OC)c(OC)c3)NC(C)=O)CC2)c1 (centres undefined)	n	n	n	n
N#C/C(=C\c1ccccc1)C(=O)NNS(=O)(=O)c1ccc(Br)cc1	x	21.2µM	u	44.7µM
N#CCCn1cc(C(N)=O)c(-c2ccc3ccccc3c2)n1	n	26.7µM	n	n
CCOC(=O)C1CCCN(C(=O)CN2C(=O)/C(=C/c3ccc(OC)cc3)Oc3ccccc32)C1 (centres undefined)	u	n	n	n
O=C(O)CC12CSc3[nH]c(=O)sc3C1c1ccccc1OC2=O (centres undefined)	14µM	x	x	x
COc1cccc(CNS(=O)(=O)c2c(C)[nH]c(C)c2C(=O)N2CCCCC2)c1	n	30µM	n	u
CCCNC(=S)Nc1ccc2nc(-c3ccccn3)c(-c3ccccn3)nc2c1	17.8µM	n	n	n
CCOc1ccc(Cl)cc1S(=O)(=O)N1CCC(C(=O)NC2CC2)CC1	n	n	n	u
Cc1ccc(NC(=O)CN(C)C(=O)Cc2ccc3c(c2)CCC3)cc1	x	n	n	n
C=CCOc1cccc(C2C(C(=O)c3ccc(C)o3)=C(O)C(=O)N2c2nccs2)c1 (centres undefined)	u	u	u	n
CC1(C)C(N(O)C(=O)Nc2ccc(Cl)cc2)N(c2ccc(Cl)cc2)C(=O)N1CC(=O)NN (centres undefined)	100µM	n	u	n
COc1ccc(C2CC(c3c(-c4ccccc4)c4cc(Cl)ccc4[nH]c3=O)=NN2S(C)(=O)=O)cc1 (centres undefined)	n	n	n	n
O=C1NC(=O)C(=Cc2ccccc2[N+](=O)[O-])S1	x	13.4µM	u	u
O=C1COc2ccc(C(=O)COC(=O)Cc3ccc(F)cc3)cc2N1	x	n	n	n
CCCC[C@@H]1C=C(C(=O)O)[C@H](c2ccc(Br)cc2)N1S(=O)(=O)c1ccc(C)cc1	x	u	u	n
CCCCNC(=O)c1sc(=S)n2c1[nH]c(=O)c1ccccc12	n	27µM	u	u
N#Cc1c(-c2ccccc2Cl)cc(-c2ccccc2)[nH]c1=S	n	x	x	x
COc1ccccc1C(=O)NCCSCc1ccccc1Cl	n	n	n	n
O=C(Nc1ccc(OCC(=O)N2CCC(Cc3ccccc3)CC2)cc1)c1ccco1	89µM	n	u	n
O=C(O)c1ccccc1NS(=O)(=O)c1ccc(N/N=C/c2cccc(O)c2O)c([N+](=O)[O-])c1	x	u	39.8µM	n
C/C(=N\NC(=O)c1ccc(NS(=O)(=O)c2cccs2)cc1)c1ccccn1	n	n	x	n
CC(C)(C)c1ccc(-c2csc(NNC3=NCCCCC3)n2)cc1	50µM	u	u	u
CC(=O)Nc1nc(-c2ccc3ccccc3c2)cs1	n	n	n	u
CC(=O)Nc1ccc(-c2csc(NNC(=O)c3ccccc3)n2)cc1	18µM	n	n	n
SMILES	Sfp inh	PLK1 PBD block	ALOX12 inh	VDR inh
CC1=C(C(=O)c2ccccc2)C(c2ccc(OC(F)F)cc2)NC(=S)N1 (centres undefined)	n	24µM	u	u
Cc1cc(C)c(C)c(SCC(=O)Nc2oc(C)c3c(C)n[nH]c(=O)c23)c1C	x	u	25µM	n
CSc1ccccc1NC(=O)CCS(=O)(=O)c1nc(-c2ccc3c(c2)OCO3)cc(C(F)(F)F)n1	x	x	n	u
CCOC(=O)C(NC(=O)CC)(Nc1nc2c(s1)CCCC2)C(F)(F)F (centres undefined)	n	n	u	n
O=C(COC(=O)c1ccc2c(c1)C(=O)N(c1cccc3ncccc13)C2=O)c1ccc(Cl)cc1	28µM	n	n	n
CCCCCC(=O)N1CC[C@@H](CC(=O)NCc2cccs2)[C@@H](CC)C1	x	x	n	x
CC1=C(c2ccc(NN=C(C#N)C#N)cc2)NNC(=O)C1	n	x	x	20µM
COc1ccc2c(c1)OCC1=C2CCC2(C)C(=O)CC=C12 (centres undefined)	20µM	x	x	x
Cc1nn(-c2ccccc2)c(C)c1CCC(=O)N1CCN(S(=O)(=O)c2ccc(Cl)cc2)CC1	x	x	n	x
Cc1cc(C)cc(NC(=O)C2CCN(c3nccs3)CC2)c1	89µM	n	n	n
c1ccc(-c2nc(-n3ccnc3)nc(-n3ccnc3)n2)cc1	u	n	n	n
Cc1ccc(Sc2c(C)nn(C(=O)C3CCCN3S(=O)(=O)c3ccc(F)cc3)c2C)cc1 (centres undefined)	x	x	n	x
COc1ccccc1/C=N/NC(=O)c1cccc2ccccc12	n	15µM	n	79µM
